From PubChem BioAssay (Tox21) come the findings set out here.

Assay [1] can be described thus: qHTS assay to identify small molecule antagonists of the glucocorticoid receptor (GR) signaling pathway - cell viability counter screen (AID 720693). Note: nearly all actives have a fitted effect of over 55% in size.
Assay [2] in a line: qHTS assay for identifying genotoxic compounds that show differential cytotoxicity against isogenic chicken DT40 cell lines with known DNA damage response pathways - wild type cell line (AID 743012). Note: nearly all actives have a fitted effect of over 60% in size. In outline:
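Quantitative HTS on parental DT40 cells: 40 h compound treatment at 37 C/5% CO2, with viability then determined by CellTiter-Glo luminescence. Values serve as the DNA repair-proficient reference for differential cytotoxicity.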
A general note: qHTS replaces the single test concentration by a dilution series.

Assay [3] in a line: qHTS assay for identifying genotoxic compounds that show differential cytotoxicity against isogenic chicken DT40 cell lines with known DNA damage response pathways - Rad54/Ku70 mutant cell line (AID 743015). Note: nearly all actives have a fitted effect of over 60% in size. Note: potency is the fitted concentration of half-maximal effect.
The nature of assay [4]: qHTS assay to identify small molecule antagonists of the androgen receptor (AR) signaling pathway - cell viability counter screen (AID 743033; note: nearly all actives have a fitted effect of over 45% in size; note: potency is the fitted concentration of half-maximal effect).
Assay [5] can be described thus: qHTS assay to identify small molecule antagonists of the androgen receptor (AR) signaling pathway using the MDA cell line - cell viability counter screen (AID 743041; note: nearly all actives have a fitted effect of over 45% in size). The method in brief:
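Same-well cytotoxicity was assessed by CellTiter-Fluor in MDA-kb2 AR-luc cells after 16 h of compound treatment under R1881 agonism.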

Assay [6] is described as follows: qHTS assay to identify small molecule antagonists of the thyroid receptor (TR) signaling pathway (AID 743065). Note: nearly all actives have a fitted effect of over 55% in size. Note: potency is the fitted concentration of half-maximal effect. The method in brief: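 GH3.TRE-Luc rat pituitary cells (two TREs driving luciferase) were dosed with compound, then stimulated with 1 nM T3 (final) for 23.5 h at 37 C. ONE-Glo luminescence was the read-out, with CellTiter-Fluor fluorescence as the cytotoxicity counter-screen.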

Assay [7] has as its system thyroid hormone receptor (rat, GH3 cells). The experiment in a line: qHTS assay to identify small molecule agonists of the thyroid receptor (TR) signaling pathway (AID 743066; calls by dose curve).
The target of assay [8] is Estrogen receptor (Homo sapiens) (UniProt P03372). The experiment in a line: qHTS assay to identify small molecule antagonists of the estrogen receptor alpha (ER-alpha) signaling pathway (AID 743069; active = well fitted curve in the direction sought with a large enough effect in the signal ratio in the repeat runs, not every such curve was filed as active; inconclusive = weak or mixed curves, or effect the other way; inactive = no such curve, though single readings can be large or run the other way; the % refers to the signal ratio). The method in brief: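 Reporter cells (ER-alpha-bla, HEK293 background) are conditioned overnight in stripped-serum medium (2% charcoal-stripped FBS). Compound and 17beta-estradiol exposure runs 18 hr at 37C, 5% CO2.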
Estrogen receptor (Homo sapiens), sequence (P03372 whole entry, looked up): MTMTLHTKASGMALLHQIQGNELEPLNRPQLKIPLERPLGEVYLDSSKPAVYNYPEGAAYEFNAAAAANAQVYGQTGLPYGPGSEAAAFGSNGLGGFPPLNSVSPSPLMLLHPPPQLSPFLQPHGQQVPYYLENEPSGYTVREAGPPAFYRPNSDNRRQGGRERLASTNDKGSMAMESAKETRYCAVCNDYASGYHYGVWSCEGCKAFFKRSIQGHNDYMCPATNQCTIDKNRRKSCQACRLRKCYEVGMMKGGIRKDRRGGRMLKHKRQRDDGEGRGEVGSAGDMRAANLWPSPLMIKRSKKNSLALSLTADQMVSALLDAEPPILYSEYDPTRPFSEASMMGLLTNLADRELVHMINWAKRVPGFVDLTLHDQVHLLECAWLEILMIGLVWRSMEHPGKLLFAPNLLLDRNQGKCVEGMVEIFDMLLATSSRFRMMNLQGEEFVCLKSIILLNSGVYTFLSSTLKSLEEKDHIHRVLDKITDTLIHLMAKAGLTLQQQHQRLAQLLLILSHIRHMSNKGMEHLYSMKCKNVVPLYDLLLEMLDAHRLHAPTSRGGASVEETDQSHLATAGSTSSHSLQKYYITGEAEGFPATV

Assay [9] is described as follows: qHTS assay to identify small molecule antagonists of the estrogen receptor alpha (ER-alpha) signaling pathway - cell viability counter screen (AID 743074; calls by dose curve;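 note: HEK293 cells carrying ER-alpha-UAS-bla reporter stimulated with 17beta-estradiol; nearly all actives have a fitted effect of over 45% in size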).
The target of assay [10] is Estrogen receptor (Homo sapiens) (UniProt P03372). In words: qHTS assay to identify small molecule agonists of the estrogen receptor alpha (ER-alpha) signaling pathway (AID 743075; calls by dose curve;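 note: HEK293 GripTite cells with ER-alpha and UAS-driven beta-lactamase reporter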; note: potency is the fitted concentration of half-maximal effect).
Assay [11] has the same target. The experiment in a line: qHTS assay to identify small molecule agonists of the estrogen receptor alpha (ER-alpha) signaling pathway using the BG1 cell line (AID 743079). Note: nearly all actives have a fitted effect of over 20% in size. Note: potency is the fitted concentration of half-maximal effect.
A short description of assay [12]: qHTS assay to identify small molecule antagonists of the estrogen receptor alpha (ER-alpha) signaling pathway using the BG1 cell line (AID 743080; calls by dose curve;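 note: BG1 cells stimulated with 17beta-estradiol alongside compound; series mostly up to about 70 µM; nearly all actives have a fitted effect of over 25% in size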). In outline:
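Luciferase inhibition measured with ONE-Glo after 30 min at RT in BG1Luc4E2 cells given test compounds and 17beta-estradiol for 21.5 h at 37 C; CellTiter-Fluor viability read in the same wells beforehand.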

A short description of assay [13]: qHTS assay to identify small molecule antagonists of the estrogen receptor alpha (ER-alpha) signaling pathway using the BG1 cell line - cell viability counter screen (AID 743081).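 Note: compound given together with 17beta-estradiol as the ER stimulus; series mostly up to about 70 µM; nearly all actives have a fitted effect of over 45% in size.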
The next assay concerns the target Aromatase (Homo sapiens) (UniProt P11511). In words: qHTS assay to identify aromatase inhibitors (AID 743083). Note: nearly all actives have a fitted effect of over 55% in size. Note: potency is the fitted concentration of half-maximal effect.
Assay [14] can be described thus: qHTS assay for identifying genotoxic compounds that show differential cytotoxicity against isogenic chicken DT40 cell lines with known DNA damage response pathways - Rev3 mutant cell line (AID 743014). Note: nearly all actives have a fitted effect of over 55% in size. Note: potency is the fitted concentration of half-maximal effect.
Assay [15] deals with Androgen receptor (Homo sapiens) (UniProt P10275). The experiment in a line: qHTS assay to identify small molecule agonists of the androgen receptor (AR) signaling pathway (AID 743036; active = well fitted activation curve with a large enough effect in the signal ratio in the repeat runs, with a control signal flat, not every such curve was filed as active; inconclusive = weak or mixed curves, or effect the other way; inactive = no such curve, though single readings can be large or run the other way; the % refers to the signal ratio). The method in brief: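 Quantitative HTS of the Tox21 10K library in HEK293 cells bearing a stably integrated UAS-controlled beta-lactamase reporter. Compound exposure lasted 16 h at 37C. Reporter activity was detected by FRET substrate fluorescence after 2 h at room temperature.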
Androgen receptor (Homo sapiens), sequence (P10275 whole entry, looked up): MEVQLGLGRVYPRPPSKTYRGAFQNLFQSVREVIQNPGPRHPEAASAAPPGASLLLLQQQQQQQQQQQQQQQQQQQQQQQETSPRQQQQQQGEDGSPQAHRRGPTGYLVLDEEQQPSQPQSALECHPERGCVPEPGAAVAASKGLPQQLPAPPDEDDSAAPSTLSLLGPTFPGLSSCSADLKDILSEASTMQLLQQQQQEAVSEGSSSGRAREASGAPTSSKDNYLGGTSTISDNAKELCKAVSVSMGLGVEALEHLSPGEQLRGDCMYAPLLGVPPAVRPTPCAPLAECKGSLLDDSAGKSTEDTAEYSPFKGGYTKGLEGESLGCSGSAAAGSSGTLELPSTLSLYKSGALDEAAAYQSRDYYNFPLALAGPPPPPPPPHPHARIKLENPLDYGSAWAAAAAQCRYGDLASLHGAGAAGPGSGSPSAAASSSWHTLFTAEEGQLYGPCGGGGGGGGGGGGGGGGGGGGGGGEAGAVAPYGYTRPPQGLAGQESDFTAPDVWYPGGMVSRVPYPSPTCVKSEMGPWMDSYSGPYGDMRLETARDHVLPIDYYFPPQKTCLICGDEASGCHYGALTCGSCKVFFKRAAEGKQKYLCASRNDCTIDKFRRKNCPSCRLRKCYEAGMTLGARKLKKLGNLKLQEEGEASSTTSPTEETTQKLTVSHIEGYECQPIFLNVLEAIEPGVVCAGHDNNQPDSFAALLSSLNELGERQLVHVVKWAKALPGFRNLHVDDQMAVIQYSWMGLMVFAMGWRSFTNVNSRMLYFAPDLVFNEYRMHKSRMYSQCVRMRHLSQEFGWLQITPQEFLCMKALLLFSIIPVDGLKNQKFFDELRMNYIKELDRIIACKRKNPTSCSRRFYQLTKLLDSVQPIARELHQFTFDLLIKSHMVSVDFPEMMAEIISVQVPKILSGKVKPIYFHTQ

Assay [16] has the same target. In words: qHTS assay to identify small molecule agonists of the androgen receptor (AR) signaling pathway using the MDA cell line (AID 743040; note: nearly all actives have a fitted effect of over 20% in size). The method in brief:
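Human breast carcinoma MDA-kb2 reporter cells (MMTV-luc, AR/GR elements) were treated for 16 h at 37C in 0% CO2 following a 5 h settling period. Signal was quantified by ONE-Glo luminescence.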

For assay [17] the target is unchanged. In words: qHTS assay to identify small molecule antagonists of the androgen receptor (AR) signaling pathway using the MDA cell line (AID 743042; note: nearly all actives have a fitted effect of over 55% in size). The method in brief: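 MDA-kb2 breast carcinoma cells carrying MMTV-luciferase (AR/GR responsive) were co-treated with compounds and the agonist R1881 for 16 h at 37C. Inhibition read as ONE-Glo luminescence; CellTiter-Fluor fluorescence measured in parallel for cytotoxicity.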

The nature of assay [18]: qHTS assay to identify small molecule antagonists of the thyroid receptor (TR) signaling pathway - cell viability counter screen (AID 743064). Note: nearly all actives have a fitted effect of over 50% in size. Note: potency is the fitted concentration of half-maximal effect. In outline:
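Rat GH3 pituitary tumor cells stably expressing two TR response elements driving luciferase were plated, rested 4 h, then dosed with library compounds and T3 (1 nM final). After 23.5 h at 37 °C, CellTiter-Fluor was added for 30 min and fluorescence recorded.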

Activity calls are given as the source filed them. Unless noted, calls come from the whole dose curve; as a rule, active = well fitted curve in the direction sought with a large enough effect in the repeat runs; inconclusive = weak or mixed curves; inactive = no such curve, though single readings can be large; an effect the other way counts as inactive or inconclusive.

Aromatase (Homo sapiens), sequence (P11511 whole entry, looked up): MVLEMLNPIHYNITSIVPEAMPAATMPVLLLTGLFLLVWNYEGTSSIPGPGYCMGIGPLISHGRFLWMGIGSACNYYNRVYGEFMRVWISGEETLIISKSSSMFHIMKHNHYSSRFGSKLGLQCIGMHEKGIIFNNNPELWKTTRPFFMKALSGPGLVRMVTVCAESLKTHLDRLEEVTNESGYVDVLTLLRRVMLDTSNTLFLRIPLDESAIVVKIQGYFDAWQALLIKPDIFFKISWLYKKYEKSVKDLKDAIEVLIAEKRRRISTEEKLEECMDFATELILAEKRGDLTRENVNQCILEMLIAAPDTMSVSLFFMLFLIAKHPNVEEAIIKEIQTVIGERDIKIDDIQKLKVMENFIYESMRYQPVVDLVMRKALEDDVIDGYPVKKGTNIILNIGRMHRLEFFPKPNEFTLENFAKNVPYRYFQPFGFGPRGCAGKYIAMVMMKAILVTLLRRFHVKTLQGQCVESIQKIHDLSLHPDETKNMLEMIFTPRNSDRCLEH

Regarding `N#C/C(N)=C(/N)C#N`, the Potency entry in [1], in assay [2], in assay [3], in [4], in assay [5] and in [6] was “inactive” each time. Further, the Potency result in [7], in [8], in assay [9], in [10], in [11] and in [12] was “inactive” in each case. Also, the Potency entry (in assay [13]; with Aromatase (Homo sapiens)) was “inactive” each time.
As for `CCOP(=S)(OCC)Oc1nc(Cl)c(Cl)cc1Cl`, the Potency result in assay [1], in [14], in assay [3], in assay [4], in assay [16] and in [5] was “inactive” each time. The Potency entry in assay [17], in [18], in assay [7], in assay [8], in [9] and in assay [10] was “inactive” in each case. Also, the Potency result (in assay [11]; in assay [12]; in [13]; with Aromatase (Homo sapiens)) was “inactive” each time. Moreover, the result in [15] was inactive.
Regarding `OCCCBr`, the Potency entry in assay [1], in assay [14], in [3], in assay [4], in [5] and in assay [7] was “inactive” each time. For the same compound, the Potency result (in [8]; in assay [10]; in [11]; in [12]; in the assay with Aromatase (Homo sapiens)) was “inactive” throughout. The Potency was 54.5 µM (active) in assay [18] and 61.1 µM (active) in assay [6].
For the compound `Cc1cc(=O)[nH]o1`, the Potency result in assay [1], in [2], in [4], in [16], in [5] and in assay [17] was “inactive” each time. Further, the Potency entry in assay [18], in [8], in [9], in [10], in assay [11] and in [12] was “inactive” throughout. Besides, the Potency result (in [13]; with Aromatase (Homo sapiens)) was “inactive” each time. In assay [15], the call was inactive.
For the compound `CCc1ccc(C(=O)NN(C(=O)c2cc(C)cc(C)c2)C(C)(C)C)cc1`, the Potency entry in [1], in [4], in assay [6], in assay [7], in [9] and in [10] was “inactive” throughout. The Potency entry (in [11]; in assay [12]; in assay [13]; in the assay with Aromatase (Homo sapiens)) was “inactive” each time. The Potency is 27.3 µM (active) in assay [14], 27.3 µM (active) in assay [3] and 1.54 µM (active) in assay [18].
On to `Nc1ccc(N=Nc2ccc(-c3ccc(N=Nc4c(S(=O)(=O)O)cc5cc(S(=O)(=O)O)c(N=Nc6ccccc6)c(O)c5c4N)cc3)cc2)c(N)c1`, for which the Potency entry in [1], in assay [2], in [3], in assay [4], in [5] and in [7] was “inactive” throughout. The Potency entry in [10], in [11], in [12] and in assay [13] was “inactive” throughout.
On to `Cc1c(F)c(F)c(COC(=O)C2C(/C=C(\Cl)C(F)(F)F)C2(C)C)c(F)c1F` (centres undefined), for which the Potency entry in assay [1], in assay [14], in assay [4], in [18], in [7] and in assay [8] was “inactive” each time. The Potency entry (in [9]; in assay [10]; in [11]; in [12]; in assay [13]; with Aromatase (Homo sapiens)) was “inactive” throughout.
For the compound `O=NN1CCNCC1`, the Potency result in assay [1], in assay [14], in assay [3], in [5], in [6] and in [7] was “inactive” each time. Also, the Potency entry in assay [8], in [9], in assay [10], in [11], in assay [12] and in [13] was “inactive” in each case. Also, the Potency entry with Aromatase (Homo sapiens) was “inactive”.
In the case of `CC(C)O.CC(C)O.OCCN(CCO)CCO.OCCN(CCO)CCO.[Ti]`, the Potency result in assay [1], in [14], in [3], in [5], in assay [18] and in assay [6] was “inactive” in each case. Besides, the Potency result in assay [7], in [9] and in [13] was “inactive” throughout.
With `CCCCCCCCCC(=O)O[C@H]1CC[C@H]2[C@@H]3CCC4=CC(=O)CC[C@@H]4[C@H]3CC[C@]12C`, the Potency result in assay [1], in assay [2], in assay [3], in [5], in assay [18] and in assay [6] was “inactive” each time. Further, the Potency result (in assay [7]; in assay [12]; in [13]; with Aromatase (Homo sapiens)) was “inactive” each time. Also, the Potency in assay [10] was 0.848 µM [inconclusive] (active); in assay [11] it was 0.188 µM (active).
Regarding `NCCCNCCCN`, the Potency result in assay [1], in assay [16], in assay [17] and in assay [13] was “inactive” in each case. Further, the Potency in assay [14] is 55.3 µM (active); in assay [3], 62.1 µM (active); in [4], 49.7 µM (active); in [18], 62.1 µM (active); in assay [6], 62.1 µM (active); with Aromatase (Homo sapiens) it was 62.1 µM (active).
With `CCCN(CCC)c1c([N+](=O)[O-])cc(S(C)(=O)=O)cc1[N+](=O)[O-]`, the Potency result in [1], in assay [14], in [4], in assay [5], in assay [6] and in assay [7] was “inactive” each time. Besides, the Potency result (in [9]; in [10]; in [12]; in assay [13]; in the assay with Aromatase (Homo sapiens)) was “inactive” throughout.
